According to PubChem BioAssay AID489025 (Southern Research Specialized Biocontainment Screening …, 2010):
The whole screen tested about 2,300 compounds, of which about 790 (34%) were called active. The rule behind the calls is not given here. The list shows a part of the results. A call without a number means that no potency is given here. Potency and affinity values are given separately.

assay: THP-1 cell cytotoxicity, dose response, cytotoxicity control for non-replicating M. tuberculosis project (AID 489025); details: THP-1 cell viability; series mostly up to 40 µM

SMILES | outcome
CC(=O)c1ccc(OCC(=O)Nc2ccc3c(c2)CCC3)cc1 | inactive
Cc1nnc(N/N=C/c2ccc(-c3ccc(Br)cc3)o2)n1N | inactive
CC(=O)N(c1nnc(-c2ccc(C)cc2)s1)C1CCCC1 | inactive
CC1=NN(C(=O)c2cc(C)nn2C)C(O)(C(F)(F)F)C1 (configuration not stated) | inactive
O=C(c1ccccc1[N+](=O)[O-])N1N=C(c2ccccc2)CC1(O)C(F)(F)F (configuration not stated) | inactive
CC1=NN(C(=O)CCCc2ccccc2)C(O)(C(F)(F)F)C1 (configuration not stated) | inactive
CC1=NN(C(=O)c2csc(C(C)C)c2)C(O)(C(F)(F)F)C1 (configuration not stated) | inactive
CCOC(=O)C1=C(C)NC(=O)NC1c1ccc(-c2ccc(F)cc2)o1 (configuration not stated) | inactive
COc1cccc(-c2nc(C=O)cs2)c1 | inactive
CCOC(=O)c1cc(-c2cccc([N+](=O)[O-])c2)on1 | inactive
CC(NC(=O)c1cccc(F)c1)C1CC2CCC1C2 (configuration not stated) | inactive
COc1ccc(CNC(=O)COC(=O)C2CC3C=CC2C3)cc1 (configuration not stated) | inactive
CCCCNC(=O)Nc1nnc(-c2ccc(Cl)cc2)o1 | inactive
O=C(CCN1CCC(c2cccs2)=N1)c1cccs1 | inactive
O=c1ccn(-c2ccccc2)[nH]1 | inactive
COC(=O)c1ccc(CO/N=C/c2ccc(OC)cc2)o1 | inactive
CCOC(=O)c1c(-c2ccc(C)o2)csc1NC(=O)CN1CCCCC1 | inactive
Cc1ccc(C(=O)COC(=O)CCc2ccc(S(=O)(=O)N3CCCCC3)cc2)cc1 | inactive
Cc1ccc(OCC(=O)N2CCCc3ccccc32)cc1 | inactive
COc1cc2c(cc1OC)CN(CCC(=O)c1ccc(Br)cc1)CC2 | inactive
COc1ccc(C(=O)CCNc2ccc(F)cc2)cc1 | inactive
COc1ccc(C(C)NC(=O)CCc2ccccc2)cc1 (configuration not stated) | inactive
CC(C)Oc1ccc(CNC(=O)Oc2ccccc2)cc1 | inactive
COc1ccc(C(O)CNc2ccc(C)cc2)cc1 (configuration not stated) | inactive
COc1ccc(OC(=O)C(C)N2C(=O)c3ccccc3C2=O)cc1 (configuration not stated) | inactive

SMILES | outcome
CN(C)Cc1ccccc1Sc1ccccc1Br | inactive
COC(=O)COc1ccc2c(-c3ccc(OC)cc3)cc(=O)oc2c1 | inactive
CCOCC(=O)Nc1nc2ccc(C)cc2s1 | inactive
Cc1ccc(C)c(-c2csc(NC(=O)c3cnccn3)n2)c1 | inactive
O=C(NNc1nc2cc3c(cc2s1)OCCO3)c1ccccc1 | inactive
CCOc1ccc2nc(/N=C/c3nc(-c4ccccc4)oc3O)sc2c1 | inactive
O=C(Nc1c(F)cc(F)cc1Br)c1cc(-c2ccccc2)on1 | inactive
O=C(Nc1nccs1)c1ccccn1 | inactive
Cc1nc2ccc(OC(=O)c3ccccc3)cc2s1 | inactive
O=C(CCN1CCC(c2ccccc2)C1)c1ccccc1 (configuration not stated) | inactive
O=C(CNC(=O)c1ccccc1F)OCc1csc(-c2ccccc2)n1 | inactive
O=C(NCc1ccc2c(c1)OCO2)c1ccc(Cl)s1 | inactive
C=CCc1ccc2oc(C(=O)OCC)cc(=O)c2c1O | inactive
CCc1ccc(C(C)NC(=O)C2CCCO2)cc1 (configuration not stated) | inactive
CC1=CC(=O)NP(=O)(Oc2ccc3ccccc3c2)N1 (configuration not stated) | inactive
O=C(NNc1nc2ccccc2s1)c1ccc(F)cc1 | inactive
Cc1nc2ccc(NC(=O)COc3cccc(F)c3)cc2s1 | inactive
COc1cc(/C=C2/C(=O)NN(c3cccc(C)c3)C2=O)ccc1OC(=O)c1ccco1 | inactive
COc1cc(NC(=O)C/C(C)=N/NC(=O)c2cccs2)c(OC)cc1Cl | inactive
Cc1cccc2nc(CSc3nc4cc([N+](=O)[O-])ccc4s3)cn12 | inactive
O=C(O)c1ccc(NCc2ccc(Br)cc2)cc1 | inactive
O=C(CN1CCOCC1)N/N=C/c1ccc(-c2ccc(Br)cc2)o1 | inactive
CCCOC(=O)c1cc(-c2ccc(C=O)o2)ccc1Cl | inactive
COC(=O)c1cc(-c2ccc(OC)cc2)on1 | inactive
CCOC(=O)CNC(=O)N1c2ccccc2Sc2ccccc21 | inactive

SMILES | outcome
CCOC(=O)Nc1cccc(OCC(=O)Nc2ccc(OC)cc2OC)c1 | inactive
CCOC(=O)c1sc(NC(=O)CCN2CCOCC2)c(C(=O)OCC)c1C | inactive
CCOC(=O)c1c(-c2ccccc2)csc1NC(=O)CCN1CCOCC1 | inactive
COc1cc(/C=N/Nc2ccc(Cl)c(C(=O)O)c2)ccc1OC(=O)c1ccco1 | inactive
CC(C)CSc1nnc2c3ccccc3n(C)c2n1 | inactive
Cc1ccc(/C(O)=C/c2nc3ccccc3oc2=O)cc1 | inactive
COc1ccc(C(=O)COC(=O)c2ccc(Cl)nc2)c(OC)c1 | inactive
O=C1CC(N2CCN(c3ccc(F)cc3)CC2)C(=O)N1Cc1ccccc1 (configuration not stated) | inactive
O=C(NNc1c(F)c(F)cc(F)c1F)c1cc2ccccc2oc1=O | inactive
Nc1ccc2cc(Br)ccc2c1 | inactive
O=C(OCC(=O)N1CCCc2ccccc21)c1ccc(S(=O)(=O)C(F)F)cc1 | inactive
O=C(C1CCN(C2CC(=O)N(Cc3ccccc3)C2=O)CC1)N1CCCCCC1 (configuration not stated) | inactive
Cc1cccc(OC(=O)c2ccc3nccnc3c2)c1 | inactive
CCOC(=O)C1(CC2CCCCO2)CCN(Cc2nccn2-c2ccc(OC)cc2)CC1 (configuration not stated) | inactive
O=C(COc1ccc2ccccc2c1Br)N1CCCC1 | inactive
C=CC(=O)Oc1ccc(N2Cc3ccccc3C2=O)cc1 | inactive
CCOC(=O)Cn1nc(/C=C/c2ccccc2)ccc1=O | inactive
O=C1NC(Cc2c[nH]c3ccccc23)C(=O)N1CCOc1ccccc1 (configuration not stated) | inactive
CC(C)c1nnc(NC(=O)c2sc3ccccc3c2Cl)s1 | inactive
CC(C)c1nnc(NC(=O)c2cc3cc(Br)ccc3oc2=O)s1 | inactive
O=C(N/N=C/C=C/c1ccccc1)c1cccs1 | inactive
N/C(=N\OC(=O)c1cccs1)c1ccccc1 | inactive
O=C(OCC(=O)c1c[nH]c2ccccc12)c1ccc([N+](=O)[O-])s1 | inactive
CCOC(=O)c1c(C)[nH]c(C)c1C(=O)COC(=O)c1ccc([N+](=O)[O-])s1 | inactive
CC1(C)CC(=O)C2=C(C1)OC(N)=C([N+](=O)[O-])C2c1ccc(C#N)s1 (configuration not stated) | inactive

SMILES | outcome
COC(=O)C1=C(N)OC2=C(C(=O)CC(C)(C)C2)C1c1cccnc1 (configuration not stated) | inactive
COc1ccccc1NC(=O)CCN1CCN(c2ccc(Cl)cc2)CC1 | inactive
O=[N+]([O-])c1ccc(CSc2nnc(-c3cccnc3)o2)cc1 | inactive
CC1(c2nnc(-c3ccc(F)cc3)o2)CC(c2cccc(Cl)c2)=NO1 (configuration not stated) | inactive
COC(=O)CCn1c(C)cc(C(=O)COc2ccccc2C(N)=O)c1C | inactive
CCOC(=O)C(C)Oc1ccc(OCc2ccccc2)cc1 (configuration not stated) | inactive
CCCNC(=O)c1ccc(COc2ccc(C)cc2)o1 | inactive
Cc1ccc(/C=C2\SC(N3CCCC3)=NC2=O)cc1 | inactive
CCNC(=O)NC(=O)C(C)OC(=O)CCCSc1nc2ccccc2s1 (configuration not stated) | inactive
O=[N+]([O-])c1ccc(Nc2ccccc2O)c2nonc12 | inactive
O=[N+]([O-])c1ccc(Nc2ccccc2)c2nonc12 | inactive
CC1(c2nnc(-c3ccccc3)o2)CC(c2ccc(Cl)cc2)=NO1 (configuration not stated) | inactive
Cn1cccc1/C=N/NC(=O)c1ccncc1 | inactive
C/C(=N/NC(=O)c1ccncc1)C1=C(O)CC(C)(C)CC1=O | inactive
O=[N+]([O-])c1cncc([N+](=O)[O-])c1Nc1ccccc1Cl | inactive
Cc1cccc(NC(=O)c2ccc(OC3CSC3)cc2)c1 | inactive
O=C(N/N=C/c1ccc(OC(=O)c2cccs2)cc1)c1ccccn1 | inactive
COc1ccc(Cc2nnc(SCc3ccc([N+](=O)[O-])cc3)o2)cc1 | inactive
O=C(Nc1ccc2c(c1)CCC2)c1ccc(Br)o1 | inactive
COc1cccc(NC(=O)c2ccc(Cn3cc([N+](=O)[O-])cn3)o2)c1 | inactive
O=C(OCC(=O)N1CCC(c2ccccc2)=N1)c1ccc([N+](=O)[O-])s1 | inactive
CC(OC(=O)c1ccc([N+](=O)[O-])s1)C(=O)NC1CCCCC1C (configuration not stated) | inactive
CC(=O)c1ccc(NC(=O)CCc2ccc(C)o2)cc1 | inactive
CC(C)(C)C(=O)/C=C/Nc1ccccc1O | inactive
O=C(CC1CC2CCC1C2)NCc1cccs1 (configuration not stated) | inactive

SMILES | outcome
O=C(OCC(=O)N1CCc2ccccc2C1)c1cccc([N+](=O)[O-])c1 | inactive
O=C(CCS(=O)(=O)c1ccc(Cl)cc1)Oc1ccc2c(c1)OCO2 | inactive
CCc1cc(C=NC2CCCCC2)c(O)s1 | inactive
Cc1ccc(CSc2nnc(-c3cccnc3)o2)cc1 | inactive
Cc1ccccc1C1=N/C(=C/c2cccnc2)C(=O)O1 | inactive
CCCc1nnc(NC(=O)c2cc3ccccc3oc2=O)s1 | inactive
COc1cc(OC)c2c(OC)cccc2n1 | inactive
Cc1ccc(C(C)NC(=O)c2cc3ccccc3oc2=O)cc1C (configuration not stated) | inactive
CC(NC(=O)c1cc2ccccc2oc1=O)c1ccccc1 (configuration not stated) | inactive
CCCc1cc(C(=O)Nc2cccc(C(C)=O)c2)no1 | inactive
Cc1cc(OCC(=O)Nc2ccncc2)ccc1Br | inactive
CSC1=N/C(=C\c2ccc3c(c2)OCO3)C(=O)S1 | inactive
COc1ccc2c(c1)sc(=N)n2C | inactive
Cc1ccc(NC(=O)C2COc3ccccc3O2)nc1 (configuration not stated) | inactive
COc1ccc(C(=O)Nc2nnc(C3=COCCO3)o2)cc1 | inactive
O=C(Nc1nnc(C2=COCCO2)o1)c1ccc(F)cc1 | inactive
CCCn1c(CNc2ccccc2O)nc2ccccc21 | inactive
O=c1oc2ccccc2c(Nc2ccccc2O)c1[N+](=O)[O-] | inactive
Clc1ccc(OC2CCN(Cc3nc(CC4CC4)no3)CC2)cc1 | inactive
CCCCOc1ccc(-c2nnn(C(C)C(=O)OCC)n2)cc1 (configuration not stated) | inactive
CCOC(=O)c1sc(NC(=O)CCN2CC(C)OC(C)C2)c(C(=O)OCC)c1C (configuration not stated) | inactive
CCc1nonc1NC(=O)COc1ccc(Cl)c(C)c1 | inactive
